From PMC7862700, “An all-to-all approach to the identification of sequence-specific readers for epigenetic DNA modifications on cytosine” come the findings set out here.

Common to all, as to test: DAPPL (digital affinity profiling via proximity ligation, sequencing); 10 mM Tris-HCl pH 7.5, 50 mM NaCl, 1 mM DTT, 4% glycerol, room temperature, 30 min; GST-TFs on glutathione beads, 16-mer random dsDNA library, 0.1% formaldehyde crosslink after washing; high values mean tight binding
Details in all cases: protein: recombinant; tags: N-terminal GST; dsDNA, one strand shown

Assay [1] concerns the target T1, ERF (Homo sapiens, UniProt P50548 1-548).
T1 sequence: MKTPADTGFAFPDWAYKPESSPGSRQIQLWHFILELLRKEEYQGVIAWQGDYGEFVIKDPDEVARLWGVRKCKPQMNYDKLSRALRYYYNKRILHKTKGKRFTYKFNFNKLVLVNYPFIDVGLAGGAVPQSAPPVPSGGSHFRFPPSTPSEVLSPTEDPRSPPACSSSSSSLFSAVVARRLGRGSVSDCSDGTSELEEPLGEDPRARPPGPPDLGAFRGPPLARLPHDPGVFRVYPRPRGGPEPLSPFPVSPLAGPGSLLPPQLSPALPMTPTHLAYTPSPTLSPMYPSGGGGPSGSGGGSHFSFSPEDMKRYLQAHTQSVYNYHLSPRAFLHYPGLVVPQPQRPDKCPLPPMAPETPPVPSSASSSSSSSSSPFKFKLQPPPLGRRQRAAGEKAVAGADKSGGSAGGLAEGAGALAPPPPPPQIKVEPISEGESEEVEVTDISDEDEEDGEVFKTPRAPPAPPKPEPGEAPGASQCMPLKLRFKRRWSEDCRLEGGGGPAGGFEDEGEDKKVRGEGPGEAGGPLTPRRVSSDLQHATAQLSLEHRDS
In outline: (§1)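 The binding signal reported is, for every hexamer, its read frequency for a factor over its read frequency for the tag-only sample. Reads came from pools of yeast-expressed, GST-fused human transcription factors on glutathione beads, barcoded with DNA and mixed with that sample, which were incubated with 200 nmole of a random double-stranded 16-mer DNA library in Tris/NaCl/DTT/glycerol buffer at room temperature for 30 min. After washing, the pools were crosslinked with 0.1% formaldehyde, proximity-ligated with BsaI/T4 ligase for 1 h at 37 °C, PCR-amplified and sequenced on an Illumina NextSeq500.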

In assay [2] the target is T2, ETV3L (Homo sapiens, UniProt Q6ZN32 1-361).
T2 sequence: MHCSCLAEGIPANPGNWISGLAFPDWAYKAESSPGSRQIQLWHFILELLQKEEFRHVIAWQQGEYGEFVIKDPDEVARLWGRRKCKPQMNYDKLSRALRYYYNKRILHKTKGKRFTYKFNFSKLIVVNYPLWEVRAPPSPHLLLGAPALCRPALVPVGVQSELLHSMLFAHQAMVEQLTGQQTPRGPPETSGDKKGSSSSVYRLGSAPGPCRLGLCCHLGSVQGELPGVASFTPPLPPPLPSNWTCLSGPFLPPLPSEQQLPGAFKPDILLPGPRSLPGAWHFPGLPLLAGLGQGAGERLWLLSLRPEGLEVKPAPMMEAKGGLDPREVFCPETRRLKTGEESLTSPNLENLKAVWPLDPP
A digest of the protocol:
as §1

Assay [3] concerns the target T3, ETS2 (Homo sapiens, UniProt P15036 1-469).
T3 sequence: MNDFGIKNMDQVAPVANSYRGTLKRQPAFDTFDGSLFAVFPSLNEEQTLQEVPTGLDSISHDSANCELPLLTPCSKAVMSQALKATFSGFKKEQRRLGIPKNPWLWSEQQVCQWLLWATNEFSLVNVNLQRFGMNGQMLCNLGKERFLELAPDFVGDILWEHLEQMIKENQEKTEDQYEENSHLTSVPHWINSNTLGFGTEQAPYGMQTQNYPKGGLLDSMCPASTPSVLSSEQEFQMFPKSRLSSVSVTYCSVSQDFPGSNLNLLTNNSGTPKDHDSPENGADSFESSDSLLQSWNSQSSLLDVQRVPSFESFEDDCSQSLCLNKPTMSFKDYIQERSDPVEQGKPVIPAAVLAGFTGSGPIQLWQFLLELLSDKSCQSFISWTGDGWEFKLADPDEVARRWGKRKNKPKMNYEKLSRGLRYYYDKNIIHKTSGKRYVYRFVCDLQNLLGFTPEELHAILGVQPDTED
A digest of the protocol: as §1

The target in assay [4] is T4, SPDEF (Homo sapiens, UniProt O95238 1-335).
T4 sequence: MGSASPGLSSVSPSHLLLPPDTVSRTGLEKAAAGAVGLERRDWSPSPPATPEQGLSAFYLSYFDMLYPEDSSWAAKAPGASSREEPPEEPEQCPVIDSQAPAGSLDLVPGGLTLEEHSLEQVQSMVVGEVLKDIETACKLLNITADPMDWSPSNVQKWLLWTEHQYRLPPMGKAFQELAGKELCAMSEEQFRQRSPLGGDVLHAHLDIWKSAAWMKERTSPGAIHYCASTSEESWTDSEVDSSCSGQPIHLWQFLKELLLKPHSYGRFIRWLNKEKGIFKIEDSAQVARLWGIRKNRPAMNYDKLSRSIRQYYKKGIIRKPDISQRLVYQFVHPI
A digest of the protocol:
as §1

In assay [5] the target is T5, ETV7 (Homo sapiens, UniProt Q9Y603 1-341).
T5 sequence: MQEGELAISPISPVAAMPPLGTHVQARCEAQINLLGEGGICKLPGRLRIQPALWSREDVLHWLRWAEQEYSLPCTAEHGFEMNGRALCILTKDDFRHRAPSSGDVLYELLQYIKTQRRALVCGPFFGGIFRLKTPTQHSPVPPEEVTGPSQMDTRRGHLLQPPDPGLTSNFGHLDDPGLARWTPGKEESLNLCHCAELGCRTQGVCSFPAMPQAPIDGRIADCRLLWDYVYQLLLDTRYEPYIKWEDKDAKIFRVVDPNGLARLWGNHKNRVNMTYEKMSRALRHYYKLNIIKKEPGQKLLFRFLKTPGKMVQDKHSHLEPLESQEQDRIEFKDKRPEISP
A digest of the protocol:
as §1

Assay [6] addresses T6, ELF5 (Homo sapiens, UniProt Q9UKW6-2 1-255).
T6 sequence: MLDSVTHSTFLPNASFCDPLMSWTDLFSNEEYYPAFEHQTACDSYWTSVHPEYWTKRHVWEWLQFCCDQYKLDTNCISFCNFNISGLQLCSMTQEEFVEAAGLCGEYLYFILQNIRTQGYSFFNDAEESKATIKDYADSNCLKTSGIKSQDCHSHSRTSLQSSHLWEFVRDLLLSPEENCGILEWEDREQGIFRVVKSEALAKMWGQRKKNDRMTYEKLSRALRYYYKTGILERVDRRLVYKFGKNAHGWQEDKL
A digest of the protocol:
as §1

Assay [7] addresses T7, ETV3 (Homo sapiens, UniProt P41162-2 1-143).
T7 sequence: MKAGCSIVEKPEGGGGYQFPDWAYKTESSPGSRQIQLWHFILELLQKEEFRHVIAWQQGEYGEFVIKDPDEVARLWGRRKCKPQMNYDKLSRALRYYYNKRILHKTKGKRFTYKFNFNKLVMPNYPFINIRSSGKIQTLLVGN
In outline: as §1

In assay [8] the target is ETV6 (Homo sapiens, UniProt P41212 1-452). In outline:
as §1

Chain of ETV6 (P41212 whole entry): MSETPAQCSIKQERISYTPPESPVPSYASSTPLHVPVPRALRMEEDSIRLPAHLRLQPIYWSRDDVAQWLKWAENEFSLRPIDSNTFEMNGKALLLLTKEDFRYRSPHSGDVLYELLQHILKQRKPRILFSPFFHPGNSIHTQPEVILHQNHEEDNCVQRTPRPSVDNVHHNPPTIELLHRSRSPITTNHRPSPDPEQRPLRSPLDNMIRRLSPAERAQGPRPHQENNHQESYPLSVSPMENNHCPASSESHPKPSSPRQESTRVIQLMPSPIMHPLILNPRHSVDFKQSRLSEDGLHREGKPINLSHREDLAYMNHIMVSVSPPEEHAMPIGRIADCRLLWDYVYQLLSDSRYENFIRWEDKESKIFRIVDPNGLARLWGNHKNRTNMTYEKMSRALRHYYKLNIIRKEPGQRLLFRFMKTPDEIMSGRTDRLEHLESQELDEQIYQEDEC

In the case of TACCTA, the binding signal was 1.25 fold enrichment (6-mer frequency, TF over GST control) in assay [1]; 1.28 fold enrichment (6-mer frequency, TF over GST control) in assay [2]; 1.31 fold enrichment (6-mer frequency, TF over GST control) in assay [3]; 1.19 fold enrichment (6-mer frequency, TF over GST control) in assay [4]; 1.27 fold enrichment (6-mer frequency, TF over GST control) in assay [5]; 1.23 fold enrichment (6-mer frequency, TF over GST control) in assay [6]. Also, the binding signal in assay [7] is 1.2 fold enrichment (6-mer frequency, TF over GST control); in assay [8], 1.29 fold enrichment (6-mer frequency, TF over GST control).
For the sequence GTAATA, the binding signal in assay [1] is 1.12 fold enrichment (6-mer frequency, TF over GST control); in assay [2] it was 1.16 fold enrichment (6-mer frequency, TF over GST control); in assay [3], 1.11 fold enrichment (6-mer frequency, TF over GST control); in assay [4] it was 1.16 fold enrichment (6-mer frequency, TF over GST control); in assay [5] it was 1.29 fold enrichment (6-mer frequency, TF over GST control); in assay [6], 1.2 fold enrichment (6-mer frequency, TF over GST control). Besides, the binding signal in assay [7] was 1.06 fold enrichment (6-mer frequency, TF over GST control); in assay [8], 1.16 fold enrichment (6-mer frequency, TF over GST control).
TTTACA: the binding signal in assay [1] is 1.28 fold enrichment (6-mer frequency, TF over GST control); in assay [2], 1.23 fold enrichment (6-mer frequency, TF over GST control); in assay [3], 1.25 fold enrichment (6-mer frequency, TF over GST control); in assay [4] it was 1.15 fold enrichment (6-mer frequency, TF over GST control); in assay [5], 1.22 fold enrichment (6-mer frequency, TF over GST control); in assay [6], 1.22 fold enrichment (6-mer frequency, TF over GST control). Moreover, the binding signal is 1.22 fold enrichment (6-mer frequency, TF over GST control) in assay [7] and 1.17 fold enrichment (6-mer frequency, TF over GST control) in assay [8].
In the case of ATCCCT, the binding signal is 1.33 fold enrichment (6-mer frequency, TF over GST control) in assay [1]; 1.35 fold enrichment (6-mer frequency, TF over GST control) in assay [2]; 1.23 fold enrichment (6-mer frequency, TF over GST control) in assay [3]; 1.41 fold enrichment (6-mer frequency, TF over GST control) in assay [4]; 1.14 fold enrichment (6-mer frequency, TF over GST control) in assay [5]; 1.37 fold enrichment (6-mer frequency, TF over GST control) in assay [6]. Besides, the binding signal in assay [7] was 1.21 fold enrichment (6-mer frequency, TF over GST control); in assay [8] it was 1.23 fold enrichment (6-mer frequency, TF over GST control).
For the sequence CAATAT, the binding signal in assay [1] was 1.28 fold enrichment (6-mer frequency, TF over GST control); in assay [2], 1.26 fold enrichment (6-mer frequency, TF over GST control); in assay [3] it was 1.28 fold enrichment (6-mer frequency, TF over GST control); in assay [4], 1.34 fold enrichment (6-mer frequency, TF over GST control); in assay [5], 1.27 fold enrichment (6-mer frequency, TF over GST control); in assay [6], 1.2 fold enrichment (6-mer frequency, TF over GST control). Further, the binding signal is 1.33 fold enrichment (6-mer frequency, TF over GST control) in assay [7] and 1.23 fold enrichment (6-mer frequency, TF over GST control) in assay [8].
Turning to AAAGAC, the binding signal in assay [1] was 1.08 fold enrichment (6-mer frequency, TF over GST control); in assay [2] it was 1.06 fold enrichment (6-mer frequency, TF over GST control); in assay [3], 1.12 fold enrichment (6-mer frequency, TF over GST control); in assay [4] it was 1.01 fold enrichment (6-mer frequency, TF over GST control); in assay [5], 1.03 fold enrichment (6-mer frequency, TF over GST control); in assay [6], 1.03 fold enrichment (6-mer frequency, TF over GST control). Further, the binding signal in assay [7] is 1.01 fold enrichment (6-mer frequency, TF over GST control); in assay [8] it was 1.16 fold enrichment (6-mer frequency, TF over GST control).
For the sequence CTTCAT, the binding signal in assay [1] was 1.35 fold enrichment (6-mer frequency, TF over GST control); in assay [2], 1.52 fold enrichment (6-mer frequency, TF over GST control); in assay [3], 1.43 fold enrichment (6-mer frequency, TF over GST control); in assay [4], 1.43 fold enrichment (6-mer frequency, TF over GST control); in assay [5] it was 1.46 fold enrichment (6-mer frequency, TF over GST control); in assay [6], 1.44 fold enrichment (6-mer frequency, TF over GST control). Besides, the binding signal in assay [7] was 1.46 fold enrichment (6-mer frequency, TF over GST control); in assay [8], 1.33 fold enrichment (6-mer frequency, TF over GST control).
ATTTTT: the binding signal in assay [1] was 1.21 fold enrichment (6-mer frequency, TF over GST control); in assay [2] it was 1.2 fold enrichment (6-mer frequency, TF over GST control); in assay [3], 1.1 fold enrichment (6-mer frequency, TF over GST control); in assay [4], 1.15 fold enrichment (6-mer frequency, TF over GST control); in assay [5] it was 1.19 fold enrichment (6-mer frequency, TF over GST control); in assay [6], 1.16 fold enrichment (6-mer frequency, TF over GST control). Further, the binding signal in assay [7] was 1.17 fold enrichment (6-mer frequency, TF over GST control); in assay [8], 1.17 fold enrichment (6-mer frequency, TF over GST control).
